According to the antibiotic and cytotoxicity screens of Wong et al. (2023):
Among all 39,000 compounds or so, about 3,300 (8.5%) were called active. For the sample, actives were picked, then their nearest neighbours and some compounds at random.

system: HepG2; assay: cytotoxicity call (relative viability < 0.9); settings: 10 µM

SMILES | cytotoxicity call
C[C@@H]1ON(c2ccc(I)cc2)[C@H](c2ccc(OC(=O)OC(C)(C)C)cc2)[C@H]1C(=O)N1C(=O)OC[C@H]1Cc1ccccc1 | inactive
COc1ccc(S(=O)(=O)Nc2ccc3c(c2)C(=O)N([C@@H](C)CO)C[C@@H](C)[C@@H](CN(C)C(=O)Nc2c(C)noc2C)OCCCC[C@H](C)O3)cc1 | inactive
C=CCOC(=O)[C@@H]1[C@H]2C(=O)O[C@H](c3ccccc3)[C@H](c3ccccc3)N2[C@H](c2ccc(OCCOC(=O)[C@H]3C[C@H]4C(=O)N5CCC[C@H]5C(=O)N4[C@H]3c3ccc(O)cc3)cc2)[C@@]12C(=O)Nc1ccccc12 | inactive
C[C@@H]1CN([C@@H](C)CO)C(=O)c2cc(NS(=O)(=O)c3ccc(F)cc3)ccc2O[C@@H]1CN(C)S(=O)(=O)c1cccs1 | inactive
C[C@H]1CCCCO[C@@H](CN(C)Cc2ccc(C(F)(F)F)cc2)[C@@H](C)CN([C@@H](C)CO)C(=O)c2cc(NC(=O)Nc3ccc(F)cc3)ccc2O1 | active
C[C@H](CO)N1C[C@H](C)[C@H](CN(C)Cc2ccccc2)OCCCC[C@H](C)Oc2ccc(NS(=O)(=O)c3cccs3)cc2C1=O | inactive
COc1ccc(C#Cc2ccc3c(c2)[C@@]2(C(=O)N3C(=O)N[C@@H](C)c3ccccc3)[C@H](c3ccc(OCCO)cc3)N3[C@H](c4ccccc4)[C@H](c4ccccc4)OC(=O)[C@H]3[C@@H]2C(=O)O)cc1 | active
C[C@H](CO)N1C[C@H](C)[C@@H](CN(C)Cc2ccc(C(F)(F)F)cc2)Oc2ccc(NC(=O)Nc3ccc4c(c3)OCO4)cc2C1=O | inactive
COc1ccc(NC(=O)Nc2cccc3c2O[C@@H](CN(C)CC2CCCCC2)[C@H](C)CN([C@H](C)CO)C3=O)cc1 | inactive
C[C@@H]1CN([C@@H](C)CO)C(=O)Cc2cc(NC(=O)C3CCCCC3)ccc2O[C@H]1CN(C)Cc1ccc(Cl)c(Cl)c1 | inactive
C[C@H](CO)N1C[C@H](C)[C@@H](CN(C)Cc2ccc(C(=O)O)cc2)Oc2ncc(C#CCN(C)C)cc2C1=O | inactive
COc1ccc(C#Cc2ccc3c(c2)[C@]2(C(=O)N3)[C@H](c3ccc(OCCO)cc3)N3[C@H](c4ccccc4)[C@H](c4ccccc4)OC(=O)[C@H]3[C@@H]2C(=O)N2CCN(c3ncccn3)CC2)cc1 | inactive
CCc1nn(C)c2c(=O)c(=O)c2n(C)[nH]1 | inactive
C[C@@H]1CN([C@H](C)CO)C(=O)c2cc(NC(=O)Cc3ccccc3)ccc2O[C@H]1CN(C)S(=O)(=O)c1cccs1 | inactive
CO[C@@H]1CN(C)C(=O)c2cc(NC(=O)NC(C)C)ccc2OC[C@@H](C)N(Cc2ccc(-c3ccccn3)cc2)C[C@H]1C | inactive
COC1=C(OC)C(=O)C(CCCCCCCCCC[P+](c2ccccc2)(c2ccccc2)c2ccccc2)=C(C)C1=O | active
CC(C)NC(=O)Nc1ccc2c(c1)C(=O)N([C@@H](C)CO)C[C@@H](C)[C@@H](CN(C)Cc1ccccc1)OCCCC[C@@H](C)O2 | inactive
c1ccc(-c2nn(-c3ccccc3)c3c2cnc2ccccc23)cc1 | active
Cc1cccn2c(=O)c3cc(S(=O)(=O)c4ccc(Br)cc4)c(=N)n(CCCN4CCOCC4)c3nc12 | inactive
C[C@H](CO)N1C[C@H](C)[C@H](CN(C)Cc2ccc(-c3ccccc3)cc2)Oc2ccc(NC(=O)NC3CCCCC3)cc2C1=O | inactive
C[C@H]1CCCN(C(=O)CCNS(=O)(=O)c2ccc3c(c2)c(=O)n(C)c(=O)n3C)C1 | active
C[C@@H]1CCCCO[C@H](CN(C)C(=O)C2CCCCC2)[C@H](C)CN([C@H](C)CO)C(=O)c2cc(NS(=O)(=O)c3ccccc3)ccc2O1 | inactive

SMILES | cytotoxicity call
C[C@@H]1CN([C@@H](C)CO)C(=O)c2cccc(NC(=O)c3nc4ccccc4s3)c2O[C@H]1CN(C)Cc1ccc(-c2ccccc2)cc1 | inactive
CN(Cc1ccc(/C=C/C(=O)Nc2ccc(-c3cccs3)cc2N)cc1)CC12CC3CC(CC(C3)C1)C2 | inactive
C[C@H](CO)N1C[C@H](C)[C@H](CN(C)C(=O)Nc2ccc(C(F)(F)F)cc2)Oc2ccc(NC(=O)Nc3ccc(F)cc3)cc2CC1=O | inactive
CC(=O)Oc1ccc(O)cc1 | active
C[C@@H]1CN([C@H](C)CO)C(=O)c2cc(NC(=O)Nc3ccc(C(F)(F)F)cc3)ccc2O[C@@H]1CN(C)Cc1ccncc1 | inactive
O=C(CN1CCOCC1)NCC[C@H]1CC[C@H](NS(=O)(=O)c2ccc(Cl)cc2)[C@@H](CO)O1 | inactive
C[C@@H]1CN([C@@H](C)CO)C(=O)c2cc(NC(=O)Cc3ccccc3)ccc2O[C@H]1CN(C)S(=O)(=O)c1ccccc1 | inactive
CN1C(=O)c2cc(NC(=O)C3CCOCC3)ccc2OC[C@H]2O[C@H](CC(=O)NCCc3ccncc3)CC[C@H]21 | inactive
C[C@H](CO)N1C[C@H](C)[C@H](CN(C)Cc2ccc(C(=O)Nc3ccccc3N)cc2)Oc2ccc(NC(=O)Nc3cccc4ccccc34)cc2C1=O | active
C[C@@H]1CCCCO[C@@H](CN(C)C(=O)Nc2ccc3c(c2)OCO3)[C@H](C)CN([C@H](C)CO)C(=O)c2cc(NC(=O)c3ccccc3)ccc2O1 | inactive
C[C@@H]1CN([C@@H](C)CO)C(=O)c2cc(NC(=O)Nc3cccc4ccccc34)ccc2O[C@@H](C)CCCCO[C@H]1CN(C)CC1CC1 | inactive
COc1cccc(S(=O)(=O)N2C[C@@H](O)COC[C@H]3O[C@@H](CC(=O)N4CCN(c5ccccc5)CC4)CC[C@@H]32)c1 | inactive
C[C@@H]1CCCCO[C@@H](CN(C)Cc2ccc(C(=O)Nc3ccccc3N)cc2)[C@@H](C)CN([C@H](C)CO)C(=O)c2cc(NC(=O)CCC(F)(F)F)ccc2O1 | inactive
C[C@H](CO)N1C[C@H](C)[C@@H](CN(C)S(=O)(=O)c2ccc(F)cc2)Oc2c(NC(=O)C3CC3)cccc2C1=O | inactive
C[C@@H]1CCCCO[C@@H](CN(C)Cc2ccc3c(c2)OCO3)[C@H](C)CN([C@H](C)CO)C(=O)c2cc(NS(=O)(=O)c3ccccc3)ccc2O1 | active
C[C@@H]1CCCCO[C@@H](CN(C)C(=O)NC2CCCCC2)[C@@H](C)CN([C@H](C)CO)C(=O)c2cc(NC(=O)c3ccncc3)ccc2O1 | inactive
C[C@H]1CN([C@@H](C)CO)C(=O)c2cccc(NC(=O)c3cnccn3)c2O[C@H]1CN(C)Cc1ccccc1 | inactive
C[C@H](CO)N1C[C@H](C)[C@H](CN(C)C(=O)Nc2ccc(C(F)(F)F)cc2)OCCCC[C@H](C)Oc2ccc(NC(=O)CCC(F)(F)F)cc2C1=O | inactive
C[C@H](CO)N1C[C@H](C)[C@@H](CN(C)C(=O)Nc2ccc(C(F)(F)F)cc2)OCCCC[C@H](C)Oc2ccc(NC(=O)NC3CCCCC3)cc2C1=O | inactive
C[C@H](CO)N1C[C@H](C)[C@@H](CN(C)Cc2ccc(Cl)c(Cl)c2)Oc2c(NC(=O)Nc3ccccc3)cccc2C1=O | inactive
C[C@@H]1CN([C@H](C)CO)C(=O)c2cc(NS(=O)(=O)c3ccc(Cl)cc3)ccc2O[C@H]1CN(C)Cc1ccc(Cl)c(Cl)c1 | inactive
Cc1noc(C)c1NC(=O)Nc1ccc2c(c1)C(=O)N([C@H](C)CO)C[C@@H](C)[C@@H](CN(C)Cc1ccc(Cl)c(Cl)c1)OCCCC[C@H](C)O2 | active

SMILES | cytotoxicity call
COc1ccc(S(=O)(=O)Nc2cccc3c2O[C@@H](CN(C)S(=O)(=O)c2cccs2)[C@@H](C)CN([C@H](C)CO)C3=O)cc1 | inactive
C[C@H]1CN([C@@H](C)CO)C(=O)c2cc(NC(=O)Nc3ccc(F)cc3)ccc2O[C@H]1CN(C)Cc1ccc(Oc2ccccc2)cc1 | inactive
COc1ccc(NC(=O)Nc2ccc3c(c2)C(=O)N([C@@H](C)CO)C[C@@H](C)[C@H](CN(C)C(=O)Cc2ccccc2)OCCCC[C@@H](C)O3)cc1 | inactive
C[C@@H]1CN([C@H](C)CO)C(=O)c2cc(NC(=O)Nc3ccc(C(F)(F)F)cc3)ccc2O[C@@H]1CN(C)Cc1ccc(-c2ccccc2)cc1 | active
O=C(/C=C/c1cccc(-c2cn(-c3ccc(C[C@H]4C(=O)O[C@@H](Cc5ccccc5)[C@H]5[C@@H]6C=CCCC=C6CN54)cc3)nn2)c1)NO | inactive
COc1cccc(C#Cc2ccc3c(c2)O[C@H](CN(C)C(C)=O)[C@@H](C)CN([C@H](C)CO)S3(=O)=O)c1 | inactive
O=C(NCc1nc2ccccc2[nH]1)C1=C[C@H](c2ccc(C(F)(F)F)cc2)C[C@H](OCc2ccc(CO)cc2)O1 | inactive
C[C@@H]1CN([C@@H](C)CO)C(=O)c2cc(NC(=O)Cc3ccccc3)ccc2O[C@@H]1CN(C)C(=O)Nc1cccc2ccccc12 | inactive
Cc1ccc(S(=O)(=O)N(C)C[C@H]2OCCCC[C@H](C)Oc3ccc(NC(=O)Nc4ccccc4)cc3C(=O)N([C@@H](C)CO)C[C@@H]2C)cc1 | inactive
C[C@H]1CCCCO[C@@H](CN(C)S(=O)(=O)c2cn(C)cn2)[C@@H](C)CN([C@@H](C)CO)C(=O)c2cc(NC(=O)Nc3ccc(C(F)(F)F)cc3)ccc2O1 | active
C[C@@H]1CN([C@H](C)CO)C(=O)c2cccc(NC(=O)NC3CCCCC3)c2O[C@H]1CN(C)Cc1ccc(-c2ccccc2)cc1 | inactive
O=C(C[C@@H]1CC[C@H]2[C@@H](COC[C@@H](O)CN2C(=O)Nc2ccc(Cl)c(Cl)c2)O1)NCc1ccncc1 | inactive
Cc1cccc2c1OCC[C@@H](N)C2=O | inactive
Cc1ccc(Oc2nnc(-c3cccs3)c3ccccc23)cc1 | inactive
O=C(NCCn1ncc2c(=O)n(Cc3ccccc3)cnc21)c1ccc(S(=O)(=O)N2CCOCC2)cc1 | inactive
C[C@H]1CN([C@@H](C)CO)C(=O)c2cc(NC(=O)c3ccncc3)ccc2O[C@H]1CN(C)Cc1ccc(Oc2ccccc2)cc1 | inactive
COCC#Cc1ccc2c(c1)O[C@@H](CN(C)C(=O)C1CCOCC1)[C@@H](C)CN([C@H](C)CO)S2(=O)=O | inactive
CC(C)(C)c1ccc(C(=O)CCCN2CCC(OC(c3ccccc3)c3ccccc3)CC2)cc1 | active
C[C@H](CO)N1C[C@H](C)[C@H](CN(C)C(=O)Nc2cccc3ccccc23)Oc2ccc(NC(=O)Nc3cccc4ccccc34)cc2C1=O | active
Nc1ccccc1C(=O)N[C@H]1CCCCNC1=O | inactive
C[C@H](CO)N1C[C@H](C)[C@H](CN(C)Cc2cncnc2)Oc2cc(C#CC3CCCC3)ccc2S1(=O)=O | inactive
O=C(O)c1cc(O[C@@H]2O[C@H](CO)[C@@H](O)[C@H](O)[C@H]2O)c2ccccc2c1O | inactive
